From PubChem BioAssay AID624125 (The Scripps Research Institute Molecular Screening Center, 2012)
The whole screen tested about 360,000 compounds, of which about 2,600 (0.72%) were called active. The sample holds actives, similar compounds and a random draw of the others, so the mix is not that of the screen.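 The calls were made as follows: active = inhibition above its plate's cutoff, the mean inhibition of sample wells plus 3 SD (cut at about 27% in these data); inactive = the rest.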

target: Muscarinic acetylcholine receptor M4 (Homo sapiens) (UniProt P08173); assay: human M4 muscarinic receptor antagonists, primary screen, CHO cells, Fluo-8 calcium fluorescence (AID 624125); details: CHO-hM4 cells, ACh EC80, Fluo-8 calcium fluorescence; at 3 µM; hits give high values;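 also: 0% = acetylcholine EC80 with DMSO and 100% = DMSO without agonist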
Sequence (P08173 whole entry, looked up): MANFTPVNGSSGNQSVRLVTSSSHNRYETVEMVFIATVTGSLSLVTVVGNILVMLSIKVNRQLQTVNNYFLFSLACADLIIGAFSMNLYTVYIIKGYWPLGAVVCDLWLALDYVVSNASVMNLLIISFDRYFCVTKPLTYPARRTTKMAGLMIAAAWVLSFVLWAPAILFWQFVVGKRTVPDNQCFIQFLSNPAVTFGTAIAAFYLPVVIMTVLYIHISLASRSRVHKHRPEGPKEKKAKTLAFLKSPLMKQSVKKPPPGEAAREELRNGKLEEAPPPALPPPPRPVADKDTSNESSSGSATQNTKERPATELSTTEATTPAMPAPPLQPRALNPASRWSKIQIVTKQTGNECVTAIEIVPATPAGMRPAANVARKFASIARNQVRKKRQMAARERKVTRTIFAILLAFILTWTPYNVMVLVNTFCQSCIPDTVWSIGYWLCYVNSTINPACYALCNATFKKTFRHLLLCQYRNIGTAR

inhibition, active:
CN(Cc1nc(-c2cnccn2)no1)Cc1n[nH]c2c1CCCCC2 37.3%
Cc1sc2c(c1C)c(=O)n(-c1ccccc1)c(=O)n2CC(=O)NCC1CCCO1 (stereo not drawn) 27.2%
Cc1ccccc1C(OCCN(C)C)C1CCCCC1 (stereo not drawn) 83%
c1ccc2c(C[n+]3csc4ccccc43)cccc2c1 30.1%
CN(C)Cc1ccc(F)cc1Sc1cc(Cl)ccc1Cl 43.8%
CCCCN1C(=O)/C(=C2/C=CC=CN2C)SC1=S 28.7%
CN(C)CC/C=C1\c2ccccc2CSc2ccccc21 83%
COc1ccccc1C1SCCN1C(=O)c1ccc([N+](=O)[O-])cc1 (stereo not drawn) 57%
C#CC(CCN1CCCCC1)(OC)c1ccccc1 (stereo not drawn) 44.6%
CCCCNc1c(-c2cccc(Sc3ccc(OC)cc3)c2)nc2ccccn12 48.5%
CCC(C(=O)OCCN(CC)CC)c1ccccc1 (stereo not drawn) 54.1%
O=C(CN1CCCCCC1)N1c2ccccc2Sc2ccc(C(F)(F)F)cc21 98%
CCCCCCCCCCOC(=O)Cn1c(COc2cccc(OC)c2)[n+](C)c2ccccc21 36%
OCCC1CN(Cc2ccc3nsnc3c2)CCN1C1CCCC1 (stereo not drawn) 47.5%
CN(Cc1cccnc1)C(=O)c1cc(COc2ccc3ncccc3c2)on1 44.2%
O=[N+]([O-])/C=C/c1ccc2c(ccn2Cc2ccccc2)c1 51%
Nc1nnc(SCC(=O)Nc2ccc3nc(SCC(=O)Nc4ccccc4)sc3c2)s1 40.5%
Cc1cccc(CSc2nc3c(c(=O)n2C)SCC3)c1 30.4%

inhibition, inactive:
CSCCC1NC(=O)N(CC(=O)Nc2cccc(S(=O)(=O)N3CCCCCC3)c2)C1=O (stereo not drawn) -15.2%
COc1ccccc1C(=O)NC(=O)COC(=O)c1ccco1 -3.72%
COC(=O)c1ccccc1Sc1c(/C=N/OCc2ccc(Cl)cc2)c(C(F)(F)F)nn1C -7.11%
CC(OC(=O)c1ccc(NS(=O)(=O)c2ccc3[nH]c(=O)[nH]c3c2)cc1)C(=O)Nc1cccc(Cl)c1Cl (stereo not drawn) 5.91%
CC(CN1CCCCC1)c1ccccc1 (stereo not drawn) 5.04%
CCN(CC)N=Nc1cccc(NC(C)=O)c1 5.94%
COC(=O)c1ccc2nc(-c3cccc(Br)c3)c(Cc3ccc(OC)cc3C)n2c1 1.2%
Cc1ccc(C(=O)NCC(c2cccs2)N(C)C)cc1S(=O)(=O)N1CCOCC1 (stereo not drawn) 8.72%
CC1CN(S(=O)(=O)c2ccccc2)C(C)CN1S(=O)(=O)c1ccccc1 (stereo not drawn) -4.76%
COc1cccc(CNc2nc(NCc3ccccc3OC)nc3ccsc23)c1 13.8%
COc1ccc(S(=O)(=O)NC2(C(F)(F)F)N=C3SCCN3C2=O)cc1 (stereo not drawn) -9.21%
Cc1cccc2c1N(CCOc1ccccc1)C(=O)C2=O -0.73%
CCNC(=O)C1(C)CCN(Cc2ccc(C(=O)OCC)o2)C1 (stereo not drawn) 3.23%
O=C(c1ccccc1F)N1CCN(S(=O)(=O)c2ccc(Br)cc2)CC1 3.23%
OCCC1CN(Cc2cccc(O)c2)CCN1CCc1ccccc1 (stereo not drawn) -6.17%
O=C(CSc1ccc(-c2ccccn2)nn1)Nc1ccccc1 5.15%
CCOC(=O)C1CCN(C(=O)Cn2nc(C)c3c(C)n(-c4ccccc4)nc3c2=O)CC1 9.38%
C[C@H](NC(=O)c1nc[nH]c1C(=O)NCC(=O)OC(C)(C)C)C(=O)OCc1ccccc1 17.7%
COc1cccc(OCC(=O)NNC(=O)c2cnccn2)c1 12.6%
Cc1ccc(OCCCC(=O)N2CCOCC2)c(C)c1 -1.8%
CC1(C(=O)NS(=O)(=O)c2ccccc2Cl)CCN1C(=O)c1cccc(F)c1 (stereo not drawn) 3.33%
OC[C@@H]1CN(Cc2ccc(-c3ccccc3)cc2)C[C@H](n2cnc3c(NC4CCCC4)ncnc32)O1 19.1%
O=C(CN1CCOc2ccccc21)N1CCC(Cc2ccccc2)CC1 -1.37%
NC(=O)c1cc(S(=O)(=O)NCCCc2ccco2)cs1 3.61%
O=C1C2(c3ccccc3)CN(CCCO)CC1(c1ccccc1)CN(CCCO)C2 4.09%
COc1ccc(C(CNCC(=O)Nc2ccccc2F)N(C)C)cc1 (stereo not drawn) -5.27%
COc1cc(OC)cc(-c2nnc(SCC(=O)Nc3ccc(C(=O)O)cc3)s2)c1 3.22%
NS(=O)(=O)c1ccc(CCNC(=O)c2ccc([N+](=O)[O-])cc2[N+](=O)[O-])cc1 5.77%
O=C(C1CCN(CC2CCCCC2)CC1)N1CCCC1 -6.1%
COc1ccc(OC)c(/C=N/NC(=O)c2ccc[n+](CC(=O)c3ccccc3)c2)c1 -5.54%
Cc1cccc(C)c1NC(=O)C(c1cccc2ccccc12)n1c(=O)c(-c2ccco2)nc2ccccc21 (stereo not drawn) -2.98%
CCOc1ccc(S(=O)(=O)Nc2ccc(C(=O)NCCCN3CCCC3=O)cc2)cc1 -0.83%
Clc1ccc(C=NC23CN4CN(CN(C4)C2)C3)cc1 -1.64%
Cc1ccc(S(=O)(=O)N2CCC(C(=O)N[C@@H](C)C(=O)NCc3ccccc3)CC2)cc1 -7.25%
COC(=O)c1ccc(CNC(=O)c2ccc(S(=O)(=O)N3CCCCCC3)cc2)cc1 5.81%
CC12CCCCC1=CC(=O)CC2 (stereo not drawn) 2.52%
CCN(Cc1ccccc1)C(=O)CSc1nc(C)cc2c1C(=O)OC2 8.21%
CCc1ccc(NC2Nc3cc(C)nn3S2)cc1 (stereo not drawn) 4.8%
O=C(CN1CCc2ccccc21)NC(c1ccccc1)c1ccccc1 -1.96%
CC(C)N1CCC(N2CCN(Cc3cccnc3)CC2CCO)CC1 (stereo not drawn) -8.19%
COc1ccc(NS(=O)(=O)c2ccc(N3CCOCC3)c(NC(=O)c3ccccc3Br)c2)cc1 -9.67%
O=C(CSc1ccc([N+](=O)[O-])cn1)Nc1ccc(N2CCOCC2)cc1 -3.21%
COC(=O)c1ccccc1NC(=O)CN(Cc1ccc(Cl)cc1)S(C)(=O)=O 1.99%
OC(C#CCN1CCOCC1)(c1ccccc1)C1CCCCC1 (stereo not drawn) 10.4%
CCC1SC(CC)C(=O)N(CC(=O)NC2CCCCC2)C1=O (stereo not drawn) 4.12%
COc1ccc(C(C#N)N2N=C(C)CC2(C)C)cc1 (stereo not drawn) -4.9%
O=C(CN1CCCCCC1)Nc1ccc(Cl)cc1F -14.1%
COc1ccccc1S(=O)(=O)NCc1ccc(C(=O)N(C)Cc2ccc(F)cc2)cc1 0.25%
Cc1ccc2c(c1)N(CC(=O)N(Cc1ccccn1)Cc1ccco1)C(=O)C(C(C)C)O2 (stereo not drawn) -6.51%
Cc1sc2ncnc(N3CCC(C(=O)Nc4nc5ccc(Cl)cc5s4)CC3)c2c1C -9.33%
COc1ccc(OCC(=O)Nc2cc(C)c(Cl)cc2OC)c([N+](=O)[O-])c1 -4.9%
Cc1cc(Cl)ccc1C(=O)C1CCCN(C(=O)CCN2CCCO2)C1 (stereo not drawn) 4.93%
Cc1ccc(C)c(NC2=NCC(=O)N2c2ccc3c(c2)OCCO3)c1 5.91%
CC(C)(C)Nc1c(-c2cccs2)nc2ccccn12 6.54%
COc1ccc(CN2CC(C(=O)NCCc3ccc(Cl)cc3)CC2=O)cc1 (stereo not drawn) -3.66%
Cc1cc(=O)oc2c3c(cc(OCC(=O)N[C@H](C(=O)O)c4ccccc4)c12)OC(C)(C)CC3 -5.66%
Cc1ccc(C(=O)NC(=S)Nc2ccc3[nH]c(=O)[nH]c3c2)cc1C -8.35%
Cc1cc(=O)[nH]c(Nc2cccc(Br)c2)n1 4.17%
CCOC(=O)C1(Cc2ccccc2C)CCCN(C(=O)CN2C(=O)CSC2=O)C1 (stereo not drawn) 4.46%
C[N+]1(CC(O)COc2ccccc2)CCN(C(=O)c2ccc([N+](=O)[O-])cc2)CC1 (stereo not drawn) -5.14%
CCOC(=O)C(CC)Sc1ncnc2c1nnn2-c1ccc(F)cc1 (stereo not drawn) -1.34%
CN(Cc1ccc(F)cc1Cl)S(=O)(=O)c1cccs1 -1.2%
CCCCN(C)c1ccc([N+](=O)[O-])cc1 12.1%
Cc1ccc(OCCNC(=O)CCNS(=O)(=O)c2ccc(Br)cc2)cc1 -11.5%
C[C@H]1[C@H]2c3nc4ccccc4n3C[C@H]1ON2C1CCCCC1 -2.5%
COc1ccccc1CNc1nc(Nc2ccccc2Cl)c2sccc2n1 3.54%
COc1cccc(CC(=NO)c2cccc(OC)c2)c1 -5.79%
Cc1ccccc1C(OCC(O)CN1CCCCC1CCO)c1ccccc1 (stereo not drawn) 8.86%
CCOc1cc(NC(=O)c2ccccc2C(=O)O)c(OCC)cc1NC(=O)c1ccccc1F -12.1%
COc1ccc(C(=O)OCC(=O)NCC2CCCO2)cc1[N+](=O)[O-] (stereo not drawn) -10.6%
